This is a sample that favours compounds with a hit; in the whole collection about 9.9% have one here.
MCF10A rerep: A quantitative high throughput screen for small molecules that induce DNA re-replication in MCF 10a normal breast cells. MCF 10A DNA re-replication, Hoechst nuclear intensity, 48 h. Potency, µM (series often up to 46.1 µM), without a hit: at the top dose activity, positive = re-replication, hits mostly activators. 350,000 compounds, 2.9% hits; note: potency is the fitted concentration of half-maximal effect; % of control where 0% means no effect; nearly all actives have a fitted effect of over 50% in size
KB-V1 cytotox: qHTS assay for MDR1-selective chemotherapeutics: Primary screen using the drug-selected MDR subline cells KB-V1; KB-V1 MDR cells viability, CellTiter-Glo, 72 h; Potency, µM (titrated, usually from 46.1 µM), usual class: cytotoxic; 400,000 compounds, 3.4% hits; note: potency is the fitted concentration of half-maximal effect; % is set by controls: 0 for no effect and ±100 for the full control effect; nearly all actives have a fitted effect of over 60% in size
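Following 72 h at 37 degrees C with compound, KB-V1 cell viability was read by CellTiter-Glo luminescence, medium being phenol-red-free DMEM plus 10% FBS; concentration-response parameters came from normalized, curve-fitted qHTS data.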
KB-3-1 cytotox: qHTS assay for MDR1-selective chemotherapeutics: Primary screen using the parental adenocarcinoma cell KB-3-1. AID 1347075, 2019. KB-3-1 viability, CellTiter-Glo ATP luminescence, 72 h. 400,000 compounds, 1.4% hits. Potency, µM (titrated, usually from 46.1 µM), most hits filed as cytotoxic; note: potency is the fitted concentration of half-maximal effect; % is set by controls: 0 for no effect and ±100 for the full control effect; nearly all actives have a fitted effect of over 60% in size
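Multi-concentration cytotoxicity screen in KB-3-1 cells grown in DMEM lacking phenol red with 10% FBS. After 72 h at 37 °C with compound, ATP-dependent luminescence was recorded.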
SW480 rereplic: A quantitative high throughput screen for small molecules that induce DNA re-replication in SW480 colon adenocarcinoma cells; SW480 DNA re-replication, Hoechst DNA content imaging, 48 h; Potency, µM (titrated, usually from 46.1 µM), inactives show top-dose re-replication activation, most hits filed as activators; 340,000 compounds, 1.8% hits; AID 624297, 2012; note: potency is the fitted concentration of half-maximal effect; % of control where 0% means no effect; nearly all actives have a fitted effect of over 55% in size
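Cells (250 per well) received 23 nL compound or DMSO by pin tool and were kept 48 hr at 37 C, 5% CO2. Nuclei were then stained with Hoechst for 40 min and scanned for DNA content.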
IL1B secr inh: qHTS for Inhibitors of Inflammasome Signaling: IL-1-beta AlphaLISA Primary Screen; activity change, % at 57.5 µM; AID 743279, 2014; 360,000 compounds, 4.7% hits; THP-1 LPS/ATP IL-1B secretion, AlphaLISA, 16 h; hits give low values; in the data active = activity change below about -50%; inconclusive = mostly about -30% to -49%; note: % is set by controls: 0 for no effect and ±100 for the full control effect
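Secreted IL-1B measured by AlphaLISA bead assay after 16 h compound exposure of THP-1 cells; compounds (final up to 57.5 uM) added 1 h before LPS (250 ng/mL) and ATP (1.25 mM) stimulation; lower signal means less secretion.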
Active calls of the source: *. Unless noted, calls come from the whole dose curve; as a rule, active = well fitted curve in the direction sought with a large enough effect; inconclusive = small, poorly fitted or top-dose-only effect, or another doubt; inactive = no such curve, though single readings can be large; an effect the other way counts as inactive or inconclusive.

Screening O=C(CN1CCN(c2cccc(C(F)(F)F)c2)CC1)N(C1CC1)C1CCS(=O)(=O)C1 (stereo unspecified) returned MCF10A rerep -1%, KB-V1 cytotox inactive, KB-3-1 cytotox inactive, SW480 rereplic 28% and IL1B secr inh 0.
Screening COc1ccc(NC(=O)CC23CC4CC(C2)CC(n2nnc(C)n2)(C4)C3)cc1 returned MCF10A rerep 12%, KB-V1 cytotox inactive, KB-3-1 cytotox inactive, SW480 rereplic -1% and IL1B secr inh 44.
COc1cccc(/C=N/NC(=O)C(=O)N/N=C/c2cccc(OC)c2O)c1O was read as MCF10A rerep 3%, KB-V1 cytotox inactive, KB-3-1 cytotox inconclusive, SW480 rereplic 6.5µM* and IL1B secr inh 154.
Screening S=C(Nc1ccccc1Cl)NC1CC2CCCC(C1)N2C1CC1 (stereo unspecified) returned MCF10A rerep -2%, KB-V1 cytotox inactive, KB-3-1 cytotox inactive, SW480 rereplic 0% and IL1B secr inh 21.
`CCc1ccc(-c2cc(C)no2)cc1S(=O)(=O)N1CCN(c2cccc(C)c2C)CC1` gave MCF10A rerep inconclusive, KB-V1 cytotox inconclusive, KB-3-1 cytotox inconclusive, SW480 rereplic -29% and IL1B secr inh 36.
For CCn1c2ccccc2c2cc(NC(=O)C(C)C)ccc21 the results were MCF10A rerep -6%, KB-V1 cytotox inconclusive, KB-3-1 cytotox inactive, SW480 rereplic -5% and IL1B secr inh -23.
`CCOc1ccc(NC(=O)CN(C)C(=O)c2cc(-c3ccc(OC)cc3)nc3ccccc23)cc1OCC` gave MCF10A rerep 16µM*, KB-V1 cytotox inconclusive, KB-3-1 cytotox inactive, SW480 rereplic 3% and IL1B secr inh -4.
Screening O=C(COc1ccc(F)cc1)NCCN1CCCC1 returned MCF10A rerep 14%, KB-V1 cytotox inconclusive, KB-3-1 cytotox inactive, SW480 rereplic inconclusive and IL1B secr inh -5.
Screening CC(C)(C)c1ccc(C(O)c2ncc(-c3ccccc3)[nH]2)cc1 (stereo unspecified) returned KB-V1 cytotox inactive, KB-3-1 cytotox inactive and IL1B secr inh -24.
Screening COc1ccc(OC)c(NC(=O)Cc2coc3cc(C)cc(C)c23)c1 returned MCF10A rerep 13%, KB-V1 cytotox 16µM*, KB-3-1 cytotox inactive, SW480 rereplic 2% and IL1B secr inh 3.
`O=C(/C=C/c1ccc([N+](=O)[O-])s1)N1CCCC1` gave MCF10A rerep -1%, KB-V1 cytotox inconclusive, KB-3-1 cytotox inconclusive, SW480 rereplic 12µM* and IL1B secr inh 7.
`CCCCOc1ccc(CSC(=N)N)cc1Cl` gave MCF10A rerep inconclusive, KB-V1 cytotox inactive, KB-3-1 cytotox inactive, SW480 rereplic inconclusive and IL1B secr inh -101*.
`CCn1c(SCC#N)nc2c(c1=O)C1(CCCC1)Cc1ccccc1-2` gave MCF10A rerep inconclusive, KB-V1 cytotox inactive, KB-3-1 cytotox inconclusive, SW480 rereplic 4% and IL1B secr inh -7.
For Cc1cccc(N/C(N)=N/c2nc(C)cc(C)n2)c1 the results were MCF10A rerep -5%, KB-V1 cytotox inconclusive, KB-3-1 cytotox inconclusive, SW480 rereplic 1% and IL1B secr inh -109*.
For CC(OC(=O)c1cc2sccc2n1C)C(=O)NCCc1ccccc1 (stereo unspecified) the results were MCF10A rerep inconclusive, KB-V1 cytotox 13µM*, KB-3-1 cytotox inactive, SW480 rereplic inconclusive and IL1B secr inh 6.
Screening O=C(C1CCN(S(=O)(=O)N2CCC3(CC2)OCCO3)CC1)N1CCN(Cc2ccccc2)CC1 returned MCF10A rerep inconclusive, KB-V1 cytotox inactive, KB-3-1 cytotox inactive, SW480 rereplic 5.8µM* and IL1B secr inh 12.
`c1ccc(CNC2CC3CCC2C3)cc1` (stereo unspecified) gave MCF10A rerep 0%, KB-V1 cytotox inactive, KB-3-1 cytotox inactive, SW480 rereplic -6% and IL1B secr inh 26.
For CCn1nc(NC(=O)c2ccco2)c2cc3ccccc3nc21 the results were MCF10A rerep 21µM*, KB-V1 cytotox inconclusive, KB-3-1 cytotox inactive, SW480 rereplic inconclusive and IL1B secr inh -10.
Screening O=[N+]([O-])/C=C/c1cn(Cc2ccc(Cl)cc2)c2ccccc12 returned MCF10A rerep 5.8µM*, KB-V1 cytotox inconclusive, KB-3-1 cytotox inactive, SW480 rereplic inconclusive and IL1B secr inh inconclusive.
Cc1cc(C)n2nc(SCC3COc4ccccc4O3)nc2n1 (stereo unspecified) was read as MCF10A rerep 0%, KB-V1 cytotox 23µM*, KB-3-1 cytotox inactive, SW480 rereplic 5% and IL1B secr inh -6.
Clc1ccc(CNCCCSc2ncccn2)cc1Cl was read as MCF10A rerep 6%, KB-V1 cytotox inconclusive, KB-3-1 cytotox inactive, SW480 rereplic -1% and IL1B secr inh -62*.
COc1ccc(NS(=O)(=O)c2ccc(F)c(F)c2F)cc1S(=O)(=O)N1CCOCC1 was read as MCF10A rerep -3%, KB-V1 cytotox inactive, KB-3-1 cytotox inactive, SW480 rereplic 2% and IL1B secr inh 11.
`O=C(Oc1ccccc1Cl)c1ccccc1` gave MCF10A rerep 16µM*, SW480 rereplic 15% and IL1B secr inh 4.
`O=C(C[n+]1cccc(Br)c1)c1ccc(I)cc1` gave KB-V1 cytotox inactive and KB-3-1 cytotox inactive.
For Cc1noc(C)c1NC(=O)N(C)C[C@@H]1Oc2ccc(NC(=O)C3CCCCC3)cc2C(=O)N([C@@H](C)CO)C[C@H]1C the results were MCF10A rerep 18%, KB-V1 cytotox inactive, KB-3-1 cytotox inactive, SW480 rereplic -1% and IL1B secr inh 9.
Screening CC(=O)Nc1ccc(S(=O)(=O)NC2CC(=O)N(c3ccc(C)cc3)C2)cc1 (stereo unspecified) returned MCF10A rerep -15%, KB-V1 cytotox inactive, KB-3-1 cytotox inactive, SW480 rereplic 6.5µM* and IL1B secr inh -4.
`Cn1cccc1-c1nc2ccc(NC(=O)c3ccccc3)cc2[nH]1` gave MCF10A rerep 1%, KB-V1 cytotox inactive, KB-3-1 cytotox inactive, SW480 rereplic -1% and IL1B secr inh 0.

Screens (PubChem BioAssay)
